According to PubChem BioAssay:
Unmarked numbers belong to inactive results. For some assays here: Results with a measured potency or affinity are listed apart. The source made the active and inactive calls. Unless noted, the rule behind the calls is not given here.

What was measured:
[1] = antimalarial activity against Dd2 strain (AID 2302;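 active = growth inhibition above 50% at the single 2 µM test dose, taken to imply half-maximal potency below 2 µM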;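 note: 0% = DMSO untreated growth and 100% = chloroquine plus artemisinin killed control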); details: P. falciparum Dd2 in RBCs, LDH growth readout, 72 h; at 2 µM; hits give high values
[2] = human hepatoma cell viability loss – ATP luminescence, cytotoxicity control for P. falciparum antimalarial project, primary screen (AID 2303;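 active = inhibition above 50%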;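 note: 0% = DMSO wells and 100% = digitonin-killed cells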); details: HepG2 viability, 24-48 h, at 10 µM, hits give high values
[3] = molecular target: L-lactate dehydrogenase (Plasmodium falciparum (isolate CDC / Honduras)) (UniProt Q27743); assay: PfLDH activity inhibition – cell lysate, 3D7 strain, counter-screen for P. falciparum growth inhibition project (AID 2304);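 note: 0% = vehicle and 100% = reference inhibitor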; details: P. falciparum 3D7 crude extract, LDH APAD/NBT absorbance; at 2 µM; hits give high values
L-lactate dehydrogenase (Plasmodium falciparum (isolate CDC / Honduras)), sequence (Q27743 whole entry, looked up): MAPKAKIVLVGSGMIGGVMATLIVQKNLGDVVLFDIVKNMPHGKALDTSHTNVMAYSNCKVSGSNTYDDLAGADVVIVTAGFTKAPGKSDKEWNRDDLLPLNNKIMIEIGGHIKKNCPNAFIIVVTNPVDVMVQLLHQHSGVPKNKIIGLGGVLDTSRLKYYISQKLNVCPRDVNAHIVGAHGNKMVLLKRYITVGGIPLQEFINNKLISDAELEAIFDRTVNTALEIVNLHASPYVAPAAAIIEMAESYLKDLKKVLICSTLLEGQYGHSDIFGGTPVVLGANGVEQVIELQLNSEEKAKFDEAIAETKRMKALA

[4] = inhibition of 3D7 malaria parasite growth – strain 3D7 (AID 2306);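 note: 0% = DMSO wells and 100% = chloroquine plus artemisinin control wells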; details: P. falciparum 3D7 erythrocytic growth, LDH absorbance, 72 h; at 2 µM; hits give high values
[5] = molecular target: Calcium-dependent protein kinase 1 (Plasmodium falciparum (isolate 3D7)) (UniProt P62344); assay: PfCDPK1 kinase inhibitors, biochemical, TCAMS library (AID 1159585; cut-off not given, nearly all actives have IC50 up to about 0.98 µM;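 note: inhibitors leave more ATP so luminescence rises with inhibition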); details: recombinant PfCDPK1, Kinase-Glo ATP depletion luminescence
Calcium-dependent protein kinase 1 (Plasmodium falciparum (isolate 3D7)), sequence (P62344 whole entry, looked up): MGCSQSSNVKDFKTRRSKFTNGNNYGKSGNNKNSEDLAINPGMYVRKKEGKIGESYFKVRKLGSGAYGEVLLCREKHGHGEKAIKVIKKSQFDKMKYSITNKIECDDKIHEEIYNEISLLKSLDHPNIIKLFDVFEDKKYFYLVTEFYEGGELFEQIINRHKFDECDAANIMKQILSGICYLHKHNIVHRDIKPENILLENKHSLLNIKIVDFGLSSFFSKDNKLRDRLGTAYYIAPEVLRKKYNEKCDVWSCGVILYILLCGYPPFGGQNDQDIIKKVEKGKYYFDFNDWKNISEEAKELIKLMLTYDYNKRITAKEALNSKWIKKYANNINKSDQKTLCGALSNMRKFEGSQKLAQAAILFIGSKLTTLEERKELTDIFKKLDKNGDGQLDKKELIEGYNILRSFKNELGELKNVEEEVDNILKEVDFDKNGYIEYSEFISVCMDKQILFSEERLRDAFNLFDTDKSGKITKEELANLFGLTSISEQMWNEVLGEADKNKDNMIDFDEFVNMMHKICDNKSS

[6] = molecular target: Plasmodium falciparum protein kinase 6 (PK6, PF3D7_1337100) (UniProt Q8IDW1); assay: PfPK6 kinase inhibitors, biochemical, TCAMS library (AID 1159586); details: recombinant PfPK6, Kinase-Glo ATP depletion luminescence
Plasmodium falciparum protein kinase 6 (PK6, PF3D7_1337100), sequence (Q8IDW1 1-305): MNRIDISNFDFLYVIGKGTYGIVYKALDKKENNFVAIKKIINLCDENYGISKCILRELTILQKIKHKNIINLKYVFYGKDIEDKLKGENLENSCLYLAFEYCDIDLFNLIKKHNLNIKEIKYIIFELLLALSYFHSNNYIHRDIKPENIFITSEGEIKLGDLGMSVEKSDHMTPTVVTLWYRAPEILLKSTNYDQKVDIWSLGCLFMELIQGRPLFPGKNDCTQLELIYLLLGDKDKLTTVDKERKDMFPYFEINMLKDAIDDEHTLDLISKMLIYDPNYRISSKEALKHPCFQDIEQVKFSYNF

[7] = molecular target: Protein kinase 7 (PK7), Plasmodium falciparum 3D7 (PF3D7_0213400) (UniProt Q7YTF7); assay: inhibition of Plasmodium PK7 catalytic activity – biochemical, TCAMS antimalarial set, Kinase-Glo luminescence (AID 1159587); details: recombinant PfPK7, Kinase-Glo ATP depletion luminescence
Protein kinase 7 (PK7), Plasmodium falciparum 3D7 (PF3D7_0213400), sequence (Q7YTF7 1-343): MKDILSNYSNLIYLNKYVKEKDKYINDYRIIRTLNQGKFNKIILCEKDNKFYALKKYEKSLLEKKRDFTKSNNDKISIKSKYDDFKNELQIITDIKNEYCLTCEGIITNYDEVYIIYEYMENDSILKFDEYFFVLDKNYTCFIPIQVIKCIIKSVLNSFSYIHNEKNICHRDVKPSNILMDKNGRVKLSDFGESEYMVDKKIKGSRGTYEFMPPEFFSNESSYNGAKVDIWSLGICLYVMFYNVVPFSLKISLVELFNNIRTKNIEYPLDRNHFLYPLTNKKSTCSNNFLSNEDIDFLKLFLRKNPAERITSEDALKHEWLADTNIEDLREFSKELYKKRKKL

[8] = molecular target: Calcium-dependent protein kinase 4 (Plasmodium falciparum (isolate 3D7)) (UniProt Q8IBS5); assay: PfCDPK4 kinase inhibitors, biochemical, TCAMS library (AID 1159588; cut-off not given, nearly all actives have IC50 up to about 0.91 µM); details: recombinant PfCDPK4, Kinase-Glo ATP depletion luminescence
Calcium-dependent protein kinase 4 (Plasmodium falciparum (isolate 3D7)), sequence (Q8IBS5 whole entry, looked up): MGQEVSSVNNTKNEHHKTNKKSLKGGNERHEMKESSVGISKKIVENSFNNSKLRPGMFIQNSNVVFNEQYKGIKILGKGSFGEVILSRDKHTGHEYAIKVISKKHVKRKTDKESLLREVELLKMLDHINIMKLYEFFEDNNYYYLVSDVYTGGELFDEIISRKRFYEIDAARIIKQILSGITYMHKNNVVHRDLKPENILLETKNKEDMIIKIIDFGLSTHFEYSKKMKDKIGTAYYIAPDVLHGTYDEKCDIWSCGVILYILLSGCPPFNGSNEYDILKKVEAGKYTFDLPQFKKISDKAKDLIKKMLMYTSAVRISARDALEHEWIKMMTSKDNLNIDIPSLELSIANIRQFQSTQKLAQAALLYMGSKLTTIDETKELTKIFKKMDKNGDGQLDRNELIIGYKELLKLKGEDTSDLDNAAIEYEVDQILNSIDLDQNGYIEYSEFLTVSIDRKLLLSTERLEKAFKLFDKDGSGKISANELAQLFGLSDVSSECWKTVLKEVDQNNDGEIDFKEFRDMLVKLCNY

SMILES | growth inhibition [1] | inhibition [2] | inhibition [3] [%] | growth inhibition [4] | outcome [5] | outcome [6] | outcome [7] | outcome [8]
OCCN1CCN(Cc2ccc(-c3ccc(-c4nc5ccccc5[nH]4)cc3)cc2)CC1 | 58% (active) | 6% | -1 | 100% (active) | inactive | inactive | inactive | inactive
COc1ccccc1N1CCN(Cc2c(NC(C)=O)sc(C)c2C)CC1 | 80% (active) | 9% | 3 | 95% (active) | inactive | inactive | inactive | inactive
Cc1cc(CNC(c2ccccc2)C2CCC2)cc(C)c1O (configuration not stated) | 48% | 78% (active) | -2 | 94% (active) | inactive | inactive | inactive | inactive
CC(CN(C)C)C(=O)Nc1ccc(-c2ccc(-c3nc4ccc(F)cc4[nH]3)cc2)cc1 (configuration not stated) | 95% (active) | 14% | -2 | 101% (active) | inactive | inactive | inactive | inactive
O=C(Nc1ccc(-c2cccc(-c3nc4ccc(C(F)(F)F)cc4[nH]3)c2)cc1)c1ccoc1 | 13% | 52% (active) | -9 | 96% (active) | inactive | inactive | inactive | inactive
O=C(Nc1ccc2c(c1)CCC2)c1cccc(N2CCN(c3ccncc3)CC2)c1 | 22% | 35% | -2 | 92% (active) | inactive | inactive | inactive | inactive
O=C(/C=C/c1ccc(Cl)c(Cl)c1)NCCCCCN1CCN(C(=O)Nc2ccc(OC(F)F)cc2)CC1 | -2% | 20% | 4 | 99% (active) | inactive | inactive | inactive | inactive
O=C1CSc2ccc(CNC3CCN(CCc4c(Cl)cnc5ccc(Cl)cc45)CC3)nc2N1 | 92% (active) | 25% | 2 | 101% (active) | inactive | inactive | inactive | inactive
CN(C)CCOc1cc(NC(=O)Nc2ccc(Cl)cc2C(F)(F)F)ccc1I | 16% | -2% | 5 | 96% (active) | inactive | inactive | inactive | inactive
Cc1cc(C(=O)NC2CCN(Cc3ccccc3)CC2)ccc1-c1nc2ccc(C(F)(F)F)cc2[nH]1 | 2% | 19% | -1 | 95% (active) | inactive | inactive | inactive | inactive
CN(C)c1ccc2c(c1)Sc1cc(N(C)C)ccc1N2C(=O)CCCC(=O)O | 81% (active) | -4% | -6 | 96% (active) | inactive | inactive | inactive | inactive
CNC(=O)c1cnc(Nc2ccc(N3CCN(C)CC3)cc2)nc1Nc1ccccc1OC | 84% (active) | 8% | 2 | 100% (active) | inactive | inactive | inactive | inactive
CNCc1cccc2[nH]c(-c3csc(Cc4cc(Cl)ccc4OCC(C)C)n3)nc12 | 33% | 9% | -4 | 100% (active) | inactive | inactive | inactive | inactive
Cc1[nH]c(C)c(-c2ccc(-c3cccc(Cl)c3)nc2)c(=O)c1Br | 96% (active) | 10% | 3 | 96% (active) | inactive | inactive | inactive | inactive
CC(C)(C)CCOC(=O)N1CCc2c(cc(O)c(O)c2Cl)C(c2ccc(O)cc2)C1 (configuration not stated) | 95% (active) | 2% | -2 | 97% (active) | inactive | inactive | inactive | inactive
CCCC1N=C(N)N=C(N)N1c1ccccc1 (configuration not stated) | -3% | -4% | -6 | 93% (active) | inactive | inactive | inactive | inactive
Cc1cc(NN=Cc2ccc(F)cc2)c2cc(F)ccc2n1 | 61% (active) | 6% | -4 | 101% (active) | inactive | inactive | inactive | inactive
CCOc1cc(C(=O)NCCN(C(C)C)C(C)C)ccc1-c1nc2ccc(Cl)cc2[nH]1 | 90% (active) | 4% | 2 | 101% (active) | inactive | inactive | inactive | inactive
O=C(Nc1cccc(-c2nn3ccccc3c2-c2ccnc(Nc3cccc(F)c3)n2)c1)c1c(F)ccc(F)c1Cl | 38% | 41% | 5 | 93% (active) | inactive | inactive | inactive | inactive
